In PubChem BioAssay (NCI):
This is part of a sample that, as a whole, favours compounds with a hit. Of some 83,000 tested, about 20% had one in any assay.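 A percent growth of 40 corresponds to 60% growth inhibition; 0 means no net growth; -100 means all cells died. Active threshold: below 10.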 Calls of active or inactive are those of the source.

Tests used:
Test in all cases: NCI-60 one-dose screen, 48 h (100 = growth as untreated, 0 = no growth, -100 = all killed)
Conditions in all cases: 10 µM unless noted
NCI-H23 lung = system: NCI-H23 lung
NCI-H226 lung = system: NCI-H226 lung
NCI-H322M lung = system: NCI-H322M lung
HOP-62 NSCLC = system: HOP-62 NSCLC
NCI-H460 lung = system: NCI-H460 lung
HOP-92 NSCLC = system: HOP-92 NSCLC
NCI-H522 lung = system: NCI-H522 lung
A549/ATCC NSCLC = system: A549/ATCC NSCLC
786-0 renal = system: 786-0 renal
COLO 205 colon = system: COLO 205 colon
DU-145 prostate = system: DU-145 prostate
K-562 leukemia = system: K-562 leukemia
MALME-3M melanoma = system: MALME-3M melanoma
MDA-MB-231 breast = system: MDA-MB-231 breast
RXF 393 renal = system: RXF 393 renal
SF-268 CNS = system: SF-268 CNS
SF-295 CNS = system: SF-295 CNS
SF-539 CNS = system: SF-539 CNS
UACC-257 melanoma = system: UACC-257 melanoma
M14 melanoma = system: M14 melanoma

Measured: growth

COc1cc(Cc2cc(-c3ccccc3)nn(Cc3ccccc3)c2=O)cc(OC)c1OC
inactive: NCI-H23 lung 37.4% | NCI-H226 lung 46.2% | NCI-H322M lung 78.5% | HOP-62 NSCLC 66.1% | NCI-H460 lung 37.3% | HOP-92 NSCLC 51.1% | NCI-H522 lung 28.4% | A549/ATCC NSCLC 19.9% | 786-0 renal 49.9% | COLO 205 colon 15.5% | DU-145 prostate 77.7% | K-562 leukemia 20.6% | MALME-3M melanoma 35.2% | MDA-MB-231 breast 50.1% | RXF 393 renal 31.7% | SF-268 CNS 47.4% | SF-295 CNS 31.5% | SF-539 CNS 70% | UACC-257 melanoma 32% | M14 melanoma 44.1%

COc1cc(OC)c2c(=O)c3c(CC=C(C)C)cc(OC)c(O)c3oc2c1
inactive: NCI-H23 lung 93.7% | NCI-H226 lung 99.3% | NCI-H322M lung 83.7% | HOP-62 NSCLC 89.1% | NCI-H460 lung 99.2% | HOP-92 NSCLC 77% | NCI-H522 lung 53% | A549/ATCC NSCLC 90.8% | 786-0 renal 90.1% | DU-145 prostate 85% | K-562 leukemia 61.4% | MALME-3M melanoma 114% | MDA-MB-231 breast 91.1% | RXF 393 renal 100% | SF-268 CNS 93.6% | SF-295 CNS 89.7% | SF-539 CNS 91.4% | UACC-257 melanoma 107% | M14 melanoma 91%

CCN(CC)C(=O)C1=C(C)NC(=O)NC1c1ccc2c(c1)OCO2 (configuration not stated)
inactive: NCI-H23 lung 103% | NCI-H226 lung 100% | NCI-H322M lung 109% | HOP-62 NSCLC 105% | NCI-H460 lung 106% | HOP-92 NSCLC 109% | NCI-H522 lung 96.6% | A549/ATCC NSCLC 106% | 786-0 renal 106% | COLO 205 colon 114% | DU-145 prostate 113% | K-562 leukemia 101% | MALME-3M melanoma 108% | MDA-MB-231 breast 108% | RXF 393 renal 102% | SF-268 CNS 102% | SF-295 CNS 103% | SF-539 CNS 96.2% | UACC-257 melanoma 103% | M14 melanoma 104%

O=c1cc(CNc2cc(F)cc(F)c2)c2ccc(I)cc2[nH]1
active: K-562 leukemia 9.97% | SF-539 CNS -12.6%
inactive: NCI-H23 lung 46.3% | NCI-H226 lung 68.6% | NCI-H322M lung 48.3% | HOP-62 NSCLC 37.5% | NCI-H460 lung 18.5% | HOP-92 NSCLC 54% | NCI-H522 lung 15.6% | A549/ATCC NSCLC 38.6% | 786-0 renal 43.7% | COLO 205 colon 33.7% | DU-145 prostate 38.4% | MALME-3M melanoma 38.9% | MDA-MB-231 breast 60.6% | RXF 393 renal 15.1% | SF-268 CNS 46.9% | SF-295 CNS 30.9% | UACC-257 melanoma 53.4% | M14 melanoma 20%

COc1cc2c(cc1-c1c(C)noc1C)ncc1nc(CN3CCOCC3)n([C@H](C)COC(F)F)c12
inactive: NCI-H23 lung 45.4% | NCI-H226 lung 58% | NCI-H322M lung 38.5% | HOP-62 NSCLC 16.6% | NCI-H460 lung 51.9% | A549/ATCC NSCLC 37.6% | 786-0 renal 45.5% | DU-145 prostate 62.2% | K-562 leukemia 28% | MALME-3M melanoma 37.8% | MDA-MB-231 breast 29.5% | RXF 393 renal 35.1% | SF-268 CNS 55.2% | SF-295 CNS 40.3% | SF-539 CNS 35.1% | UACC-257 melanoma 26.3% | M14 melanoma 40.1%
active: HOP-92 NSCLC 5.85% | NCI-H522 lung -0.0255%

CC(C)CCC[C@@H](C)[C@H]1CC[C@H]2[C@@H]3CC=C4c5sc(Nc6cc(C(F)(F)F)cc(C(F)(F)F)c6)nc5CC[C@]4(C)[C@H]3CC[C@]12C
inactive: NCI-H23 lung 93.4% | NCI-H226 lung 104% | NCI-H322M lung 99.1% | HOP-62 NSCLC 81.9% | NCI-H460 lung 105% | HOP-92 NSCLC 79% | NCI-H522 lung 101% | A549/ATCC NSCLC 92.1% | 786-0 renal 110% | COLO 205 colon 99.8% | DU-145 prostate 104% | K-562 leukemia 101% | MALME-3M melanoma 94.8% | MDA-MB-231 breast 108% | RXF 393 renal 107% | SF-268 CNS 101% | SF-295 CNS 104% | SF-539 CNS 98% | UACC-257 melanoma 99.2% | M14 melanoma 98.6%

COC(=O)c1c(C)nc(C)c2c1C(=O)C=C(NCc1ccccc1)C2=O
inactive: NCI-H23 lung 72% | NCI-H226 lung 93.9% | NCI-H322M lung 92.5% | HOP-62 NSCLC 91.2% | NCI-H460 lung 67.1% | HOP-92 NSCLC 117% | NCI-H522 lung 78.8% | A549/ATCC NSCLC 103% | 786-0 renal 84.7% | DU-145 prostate 95.8% | K-562 leukemia 69.1% | MDA-MB-231 breast 70.3% | RXF 393 renal 94.5% | SF-268 CNS 78.8% | SF-295 CNS 87.2% | SF-539 CNS 96.9% | UACC-257 melanoma 104% | M14 melanoma 66.9%
active: MALME-3M melanoma -1.94%

Clc1ccc(Nc2nnc(CNc3ccccc3)c3ccccc23)cc1
inactive: NCI-H226 lung 25% | NCI-H322M lung 30.4% | HOP-62 NSCLC 27.4% | NCI-H460 lung 17.7% | A549/ATCC NSCLC 20.3% | 786-0 renal 21.4% | COLO 205 colon 11.9% | DU-145 prostate 19% | MDA-MB-231 breast 19.9% | RXF 393 renal 25.7% | SF-268 CNS 20.9% | SF-295 CNS 14.3% | SF-539 CNS 34%
active: NCI-H23 lung 9.95% | HOP-92 NSCLC -19.3% | NCI-H522 lung -5.92% | K-562 leukemia 5.39% | MALME-3M melanoma -13.8% | UACC-257 melanoma -6.49% | M14 melanoma 5.8%

Cc1ncc(C(=O)Nc2ccc(CN3CCN(C)CC3)c(C(F)(F)F)c2)cc1C#Cc1cnc(N)c2ccc(C#N)cc12
inactive: NCI-H23 lung 29.5% | NCI-H322M lung 27.9% | NCI-H460 lung 11.2% | NCI-H522 lung 27.2% | A549/ATCC NSCLC 22.9% | SF-268 CNS 16.7% | SF-295 CNS 54.1%
active: NCI-H226 lung 0.011% | HOP-62 NSCLC -7.92% | HOP-92 NSCLC -20.2% | 786-0 renal -70.1% | DU-145 prostate 8.97% | K-562 leukemia -35.3% | MALME-3M melanoma -55.6% | MDA-MB-231 breast -76.5% | RXF 393 renal -64% | SF-539 CNS -0.429% | UACC-257 melanoma -9.1% | M14 melanoma -41.5%

N#Cc1c(-c2ccccc2)nc2c(c(-c3ccc(Cl)cc3)nn2-c2ccccc2)c1-c1ccc([N+](=O)[O-])cc1
inactive: NCI-H23 lung 96% | NCI-H226 lung 94.7% | NCI-H322M lung 97% | HOP-62 NSCLC 94.7% | NCI-H460 lung 103% | HOP-92 NSCLC 103% | NCI-H522 lung 91.7% | A549/ATCC NSCLC 100% | 786-0 renal 110% | COLO 205 colon 110% | DU-145 prostate 101% | K-562 leukemia 101% | MALME-3M melanoma 101% | MDA-MB-231 breast 102% | RXF 393 renal 109% | SF-268 CNS 98.6% | SF-295 CNS 98.7% | SF-539 CNS 95.9% | UACC-257 melanoma 96.2% | M14 melanoma 97.9%

COc1ccc(C(=O)/C=C/c2ccccc2)cc1S(N)(=O)=O
active: K-562 leukemia 7.9%
inactive: NCI-H23 lung 79.6% | NCI-H226 lung 82.5% | NCI-H322M lung 71.4% | HOP-62 NSCLC 86.9% | NCI-H460 lung 53.6% | HOP-92 NSCLC 95.7% | NCI-H522 lung 76% | A549/ATCC NSCLC 65.7% | 786-0 renal 64.6% | DU-145 prostate 41.7% | MALME-3M melanoma 93.6% | MDA-MB-231 breast 71.5% | RXF 393 renal 80.6% | SF-268 CNS 63.3% | SF-295 CNS 91.1% | SF-539 CNS 60.2% | UACC-257 melanoma 90.9% | M14 melanoma 82.8%

CCn1cc(C(=O)N/N=C/c2cccc(F)c2)c(=O)c2cc(F)c(N3CCNC(C)C3)c(F)c21 (configuration not stated)
inactive: NCI-H23 lung 76.2% | NCI-H226 lung 97.1% | NCI-H322M lung 83.4% | HOP-62 NSCLC 86.5% | HOP-92 NSCLC 51.2% | SF-268 CNS 39.4% | SF-295 CNS 75.7% | UACC-257 melanoma 89%
active: NCI-H460 lung -79% | NCI-H522 lung -29.8% | A549/ATCC NSCLC -66.6% | 786-0 renal -39.7% | DU-145 prostate -87.5% | K-562 leukemia -52.1% | MALME-3M melanoma -67.4% | MDA-MB-231 breast -49.6% | RXF 393 renal -21.6% | SF-539 CNS -4.61% | M14 melanoma -7.07%

CCCN(CCSSCCNc1nc(N(C)O)nc(N(C)O)n1)c1nc(N(C)O)nc(N(C)O)n1
active: UACC-257 melanoma -2.3%
inactive: NCI-H23 lung 84% | NCI-H226 lung 82.6% | NCI-H322M lung 44.5% | HOP-62 NSCLC 24.5% | NCI-H460 lung 28.4% | HOP-92 NSCLC 58.3% | NCI-H522 lung 65.1% | A549/ATCC NSCLC 48% | 786-0 renal 70% | DU-145 prostate 54.4% | K-562 leukemia 157% | MALME-3M melanoma 62.1% | MDA-MB-231 breast 66.6% | RXF 393 renal 72.9% | SF-268 CNS 42.1% | SF-295 CNS 48.7% | SF-539 CNS 62.8% | M14 melanoma 84.4%

CC(C)C1C2=C(NCCN1C(=O)c1ccncc1)C(C)(C)N(Cc1ccccc1)C2=O (configuration not stated)
inactive: NCI-H23 lung 99.6% | NCI-H226 lung 107% | NCI-H322M lung 110% | HOP-62 NSCLC 103% | NCI-H460 lung 116% | HOP-92 NSCLC 103% | NCI-H522 lung 80.9% | 786-0 renal 105% | COLO 205 colon 109% | DU-145 prostate 105% | K-562 leukemia 98.1% | MALME-3M melanoma 96.6% | MDA-MB-231 breast 100% | RXF 393 renal 126% | SF-268 CNS 96.9% | SF-295 CNS 96.5% | SF-539 CNS 108% | UACC-257 melanoma 105% | M14 melanoma 101%
